Hits are enriched below; roughly 3.8% of the tested compounds scored in any of these assays.
Nrf2 ARE act – activators of Nrf2 (ARE) signaling; AREc32 ARE-luciferase reporter (MCF7-derived line), luminescence, 24 h; Potency, µM (titrated, usually from 46.1 µM), without a hit: at the top dose activation, usual class: activators; 410,000 compounds, 0.31% hits; note: % of control where 0% means no effect; nearly all actives have a fitted effect of over 65% in size
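AREc32_Fluc, 1000 cells/well, OPTI-MEM + 5% FBS, o/n 37 deg C 5% CO2; 23 nL cpd by pin tool, 24 hr; Steady-Glo 30 min RT, luminescence.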
ELG1 DNA repair – blocks ELG1-dependent DNA repair in HEK293T cells | AID 504467 | 330,000 compounds, 2.3% hits | HEK293T ELG1-luciferase reporter, luminescence, 16 h; DNA damage induced by 5-fluorouridine | Potency, µM (highest dose often 46.1 µM), for inactives: at the highest dose activity change, negative = inhibition, actives largely listed as inhibitors; note: % is set by controls: 0 for no effect and ±100 for the full control effect; nearly all actives have a fitted effect of over 55% in size
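DMSO vehicle served as the neutral condition. Each well held 2,000 cells given 5-fluorouridine plus compound; after 16 hr at 37 °C/5% CO2, ONE-Glo was added and luciferase measured 30 min later.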
IDH1 R132H inh – inhibitors of human mutant IDH1 R132H. IDH1-R132H enzyme, NADPH consumption, diaphorase/resazurin fluorescence. Potency, µM (highest dose often 76.6 µM), for inactives: at the top dose activity change, negative = inhibition, hits mostly inhibitors. 390,000 compounds, 0.093% hits. AID 602179; note: % is set by controls: 0 for no effect and ±100 for the full control effect; nearly all actives have a fitted effect of over 65% in size
Target sequence (O75874 whole entry R132H, stated change not applied): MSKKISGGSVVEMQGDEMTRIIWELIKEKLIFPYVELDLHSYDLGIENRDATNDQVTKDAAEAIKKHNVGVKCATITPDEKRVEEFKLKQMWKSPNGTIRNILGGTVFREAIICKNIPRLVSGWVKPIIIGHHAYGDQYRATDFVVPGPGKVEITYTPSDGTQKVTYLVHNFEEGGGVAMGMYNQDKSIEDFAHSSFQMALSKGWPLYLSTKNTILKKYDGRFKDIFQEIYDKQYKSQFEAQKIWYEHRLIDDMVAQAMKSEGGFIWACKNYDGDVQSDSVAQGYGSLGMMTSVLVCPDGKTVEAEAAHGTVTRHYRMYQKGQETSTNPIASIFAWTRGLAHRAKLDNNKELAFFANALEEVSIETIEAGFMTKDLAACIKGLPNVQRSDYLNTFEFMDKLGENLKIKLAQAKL
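IDH1-R132H (0.5 ug/mL dispensed) in pH 7.5 Tris buffer was preincubated 30 min with compound, then given a substrate mix of 0.016 mM NADPH and 2 mM alpha-KG for 80 min at room temperature; remaining NADPH was read by diaphorase/resazurin fluorescence.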
A549 viability – kills or reduces viability of A549 cells in Nrf2 counter-screen; 390,000 compounds, 0.16% hits; Potency, µM (top dose mostly 46 µM), for inactives: top-dose activity change, negative = cytotoxicity, hits mostly inhibitors; AID 504648; A549 ARE-Fluc cells, CellTiter-Fluor viability, 18-24 h; note: % is set by controls: 0 for no effect and ±100 for the full control effect
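A549 ARE-Fluc cells in 5% FBS OPTI-MEM, 5000 cells/well, rested 2 h then exposed to compounds in concentration-response for 18-24 h at 37 °C. Viability by CellTiter-Fluor fluorescence (Ex 405/Em 525) after 30 min; luciferase luminescence (BugLite, 15 min, RT) read afterwards.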
Nrf2 block – inhibitors of Nrf2 signaling | A549 ARE-Fluc reporter, luciferase luminescence, 18-24 h | Potency, µM (top dose mostly 46 µM), inactives show at the top dose activity change, negative = inhibition, actives largely listed as inhibitors | 360,000 compounds, 2.1% hits; note: % is set by controls: 0 for no effect and ±100 for the full control effect; nearly all actives have a fitted effect of over 60% in size
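Two sequential reads on A549 ARE_Fluc cells exposed to compound for 18-24 h: a CellTiter-Fluor fluorescence read for viability, then a luciferase luminescence read for Nrf2/ARE activity.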
Numbers without * were called inactive; ? = inconclusive; · = not tested or not shown; [ ] = another dose, or the depositor's remark. Calls come from the whole dose curve; as a rule, active = well fitted curve in the direction sought with a large enough effect; inconclusive = small, poorly fitted or top-dose-only effect, or another doubt; inactive = no such curve, though single readings can be large; an effect the other way counts as inactive or inconclusive. Potency is the fitted concentration of half-maximal effect.

SMILES	Nrf2 ARE act	ELG1 DNA repair	IDH1 R132H inh	A549 viability	Nrf2 block
O=[N+]([O-])c1ccc(N2CCN(CCOc3nonc3-c3ccccc3)CC2)c(Cl)c1	0.0%	-7.4%	-2.8%	-3.3%	3.1%
COc1ccc(C(=O)n2nc(-c3ccco3)nc2NCc2cccs2)cc1OC	8.0%	·	0.9%	4.8%	4.5%
C[n+]1ccc(/C=C/c2ccc(Br)cc2)cc1	11.1%	?	2.7%	?	7.31µM*
CC(=O)COC(=O)C1CCN(S(=O)(=O)c2cc([N+](=O)[O-])ccc2Cl)CC1	14.1µM*	26.1%	-3.8%	2.9%	3.7%
O=C(Cc1ccccc1)Nc1cc(-c2nc3cc(Cl)ccc3o2)ccc1Cl	-1.1%	·	-2.3%	0.8%	7.6%
CCOC(=O)C1=C(CN2CCN(c3ccccc3F)CC2)NC(=O)NC1c1ccc(Cl)cc1 (stereo not given)	-1.1%	·	-1.0%	-21.6%	20.6µM*
COc1cc(NC(=O)c2cc(S(=O)(=O)N3CCCCC3)ccc2N2CCOCC2)cc(OC)c1	0.0%	?	-1.9%	-5.2%	-27.2%
C[n+]1ccccc1/C=C/c1ccccc1Cl	21.8%	-10.9%	2.6%	-11.0%	26.4%
CN(Cc1ccccc1)Cc1nc2c(c(=O)n(C)c(=O)n2C)n1Cc1ccc(Cl)cc1	0.3%	-17.2%	2.2%	·	14.6µM*
Cc1ccccc1OCCCCn1c(CCNC(=O)C(C)(C)C)nc2ccccc21	3.1%	·	5.6%	-25.5%	23.1µM*
COc1ccc(-c2csc(NC(=O)CSCC(=O)Nc3cc(C)on3)n2)cc1	5.8%	2.9%	-4.6%	0.3%	4.8%
Cc1ccc(S(=O)(=O)N2CCOCC2)cc1NC(=O)COC(=O)Cc1ccc(Cl)cc1	0.2%	?	3.4%	9.8%	8.9%
O=C(CCC(=O)N1CC2CCCN2c2ccccc21)NCc1ccccc1F (stereo not given)	3.1%	·	0.7%	5.1%	?
O=S(=O)(Nc1nc2ccccc2nc1Nc1cccc(S(=O)(=O)N2CCCCC2)c1)c1ccccc1	0.4%	?	-3.1%	?	11.6µM*
CCCCn1cc2c(c1-c1ccc(Cl)cc1)c(=O)n(C)c(=O)n2C	1.4%	·	-1.6%	12.3%	?
O=C(CSc1nccn1-c1cccc(Cl)c1)Nc1cccc2ccccc12	-0.7%	·	-2.0%	6.7%	·
CC(=O)c1c(C)[nH]c(C(=O)OCC(=O)NCC(C)C)c1C	2.2%	?	8.1%	-13.6%	10.3µM*
Cc1cccc2cc(/C=N/NC(=O)c3ccccc3O)c(Cl)nc12	-0.4%[9.22 µM]	23.1µM*	7.5%	?	?
Cc1ccc(-n2c(SCC(=O)Nc3cccc(S(N)(=O)=O)c3)nc3ccccc32)cc1	3.2%	?	?	?	20.6µM*
COc1ccc(OC)c(NC(=O)Cn2cc(C(=O)c3ccco3)c3ccccc32)c1	-0.2%	?	0.7%	0.0%	14.6µM*
Cc1ccc(SCc2nc3ccccc3n2CC(=O)Nc2ccc(Cl)cc2)cc1	0.3%	7.31µM*	8.5%	-12.3%	?
Cc1c(/C=N/NC(=O)CNc2ccccc2)c2ccccn2c1C(=O)c1ccc(Cl)cc1	3.2%	23.1µM*	-1.3%	?	?
O=[N+]([O-])c1cc(S(=O)(=O)C(F)(F)F)ccc1N1CCN(c2ccccc2)CC1	0.0%	-20.9%	9.2%	-6.2%	?
CC(C)C[C@H](NC(=O)OC(C)(C)C)C(=O)N/N=C/C1=Cc2ccccc2OC1C (stereo not given in full)	3.1%	-28.6%	1.0%	?	20.6µM*
O=C1CN(C(=O)c2ccc(Br)o2)C(c2ccccc2)c2cc(F)ccc2N1 (stereo not given)	4.6%	18.4µM*	-4.3%	-5.0%	8.1%
SMILES	Nrf2 ARE act	ELG1 DNA repair	IDH1 R132H inh	A549 viability	Nrf2 block
Cc1ccc(-n2ncc3c(NC4CCCCC4)ncnc32)cc1	0.4%	·	24.4%	-2.0%	·
C[C@H](CO)N1C[C@H](C)[C@@H](CN(C)C(=O)NC2CCCCC2)Oc2ccc(NS(C)(=O)=O)cc2C1=O	2.4%	?	-13.3%	0.2%	-2.9%
Cc1cc(=O)oc2c1ccc1oc(/C(=N/O)c3ccccc3)c(C)c12	-0.8%	16.4µM*	11.7%	-2.5%	?
CCCCN(C(=O)CC1CCCC1)c1c(N)n(Cc2ccccc2)c(=O)[nH]c1=O	0.0%	·	6.1%	·	·
O=C(Nc1nnc(-c2ccco2)s1)c1ccccc1	?	?	3.0%	-4.9%[1.84 µM]	?
CC(C)(C)OC(=O)N1CCC(c2c(C(=O)NCc3ccco3)cnn2-c2ccc(F)cc2)CC1	7.4%	·	4.7%	3.3%	11.8%
Cc1ccc(CCNC(=O)c2cnc3c(C)cccn3c2=O)cc1	0.3%	·	8.1%	10.3%	·
Cc1cc(C(C)(C)C)cc(C)c1Cn1c2[n+](c3ccc(C(F)(F)F)cc31)CCCCC2	-2.3%	14.6µM*	-10.1%	-16.8%	?
COc1cccc(Cl)c1NC(=O)N1CCN(c2cc(C)nc3ccccc23)CC1	3.8%	-27.6%	0.8%	?	23.1µM*
COc1ccc(CCn2c(=S)[nH]c(=O)c3nccnc32)cc1OC	·	·	·	?	18.4µM*
CCOc1cc(C(N)=O)cc(OCC)c1OCC	0.2%	1.9%	5.3%	-5.4%	-7.7%
Cn1nc(C(F)(F)F)c(/C=N/OC(=O)c2ccccc2)c1Sc1ccc(Cl)cc1	0.4%	?	13.8%	-7.0%	14.6µM*
C(=N\Nc1ccc2nncn2n1)/c1ccco1	10µM*	0.2%	0.7%	-7.6%	2.9%
COc1ccc(C(C(=O)NCc2ccccc2)N(Cc2ccco2)C(=O)c2snc(C(N)=O)c2N)cc1OC (stereo not given)	-0.2%	14.6µM*	-5.5%	-4.6%	-10.2%
COC(=O)c1cccc(NC(=S)NCCC2=CCCCC2)c1	4.3%	?	2.4%	-8.2%	23.1µM*
C=CCOc1ccc(CN(C)C(=O)CNC(=O)c2ccc(-c3ccccc3)cc2)cc1	2.4%	23.1µM*	-6.4%	-20.7%	16.4µM*
Cc1nn(C2CCS(=O)(=O)C2)c(Cl)c1/C=C/C(=O)OCC(=O)Nc1ccccc1OC(F)F (stereo not given)	14.9%	?	0.9%	3.6%	-17.8%
CC(=O)N(CCc1ccccc1C)Cc1cc2ccc(C)cc2[nH]c1=O	-0.6%	16.4µM*	1.0%	0.7%	?
Cc1cc(N2CCN(C(=O)/C=C/C(=O)O)CC2)c2ccccc2n1	-0.2%	21.4%	-5.7%	?	-9.5%
COc1ccc(NC(=O)c2ccc3c(c2)CCN3S(=O)(=O)c2ccc(C)cc2)cc1Cl	0.0%	·	4.9%	-0.2%	-0.7%
COc1ccc(C2Nc3ccccc3C(=O)N2Cc2ccccc2)cc1COc1cccc(C)c1 (stereo not given)	·	·	·	-3.4%	-21.3%
CCOc1ccc(C2=CS/C(=C(\C#N)c3nnc4n3CCCCC4)N2CC)cc1	0.7%	?	2.9%	3.7%	?

High-throughput results from PubChem BioAssay.
